Bioassay records from PubChem BioAssay.
IL-1B inflam inh = inflammasome signaling inhibition, IL-1 beta readout; THP-1 LPS/ATP IL-1B secretion, AlphaLISA, 16 h; active compounds read low; activity change, % at 57.5 µM; hit rate 4.7% among 360,000; AID 743279; in the data active means activity change below about -50%; inconclusive means mostly about -30% to -49%
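THP-1 cells pretreated 1 hr with compounds (up to 57.5 uM final), then stimulated with LPS (250 ng/mL final) plus ATP (1.25 mM final); secreted IL-1B measured by AlphaLISA after 16 hr, decreased signal indicating inhibition.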
PINK1 expr mod = modulators of PINK1 expression | PINK1 immunofluorescence, high-content cytometry, 24 h | Potency, µM (highest dose often 76.6 µM), usual class: activators | hit rate 0.2% among 410,000 | AID 624263; active means well fitted activation curve with a large enough effect; inconclusive means small, poorly fitted or top-dose-only effect; cell line not stated here; further: nearly all actives have a fitted effect of over 65% in size
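Decision-based qHTS: stable cells, 24 h exposure to five compound concentrations, CCCP as control. Fixed cells stained for PINK1 plus nuclear, mitochondrial and cell markers, cytometer read.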
ATXN2 expr inh = inhibitors of ATXN2 expression; Potency, µM (top dose mostly 57 µM), usual class: inhibitors; HEK-293 ATXN2-luciferase reporter, luminescence, 24 h; AID 1745845; hit rate 0.72% among 360,000; further: nearly all actives have a fitted effect of over 55% in size
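ATXN2-luciferase reporter cells (luciferase flanked by upstream and downstream ATXN2 gene portions) were treated 24 h at 37 °C with compounds at up to 57 uM. SteadyGlo luminescence gave expression; GF-AFC fluorescence gave viability.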
MCF10A rerep = inducers of DNA re-replication in MCF 10A breast cells; MCF 10A DNA re-replication, Hoechst nuclear intensity, 48 h; Potency, µM (doses to about 46.1 µM), actives largely listed as activators; hit rate 2.9% among 350,000; AID 624296; further: nearly all actives have a fitted effect of over 50% in size
SW480 rerep = induces DNA re-replication in SW480 colon adenocarcinoma cells; Potency, µM (top dose mostly 46.1 µM), usual class: activators; hit rate 1.8% among 340,000; SW480 DNA re-replication, Hoechst DNA content imaging, 48 h; further: nearly all actives have a fitted effect of over 55% in size
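Readout is total intensity of Hoechst-stained nuclei, excited at 405 nm and collected at 500-530 nm. Compound treatment lasted 48 hr at 37 C in 5% CO2 before staining.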
S2 tox = cell viability loss in ATXN counter-screen; S2 cells (HEK-293 line with an ATXN2-luciferase reporter) viability, CellTiter-Fluor protease fluorescence, 24 h; Potency, µM (series often up to 56.7 µM), actives largely listed as cytotoxic; hit rate 0.49% among 400,000; AID 651635; further: nearly all actives have a fitted effect of over 40% in size
Of the large screens only hits and unclear results are named; the others gave an inactive call. A selection: hits, their analogues and other compounds. The true share with any hit is near 7.1%. Unless noted, the call rests on the fitted dose curve; in most records, active means well fitted curve in the direction sought with a large enough effect; inconclusive means small, poorly fitted or top-dose-only effect, or another doubt; inactive means no such curve, though single readings can be large; an effect the other way counts as inactive or inconclusive.

O=C(NC1C=CS(=O)(=O)C1)c1sc2ccccc2c1Cl (configuration not stated)	IL-1B inflam inh -97.1, ATXN2 expr inh inconclusive
Cc1ccc(C(=O)N2CCN(Cc3ccc4c(c3)OCO4)CC2)o1	none
COc1cccc(C=NNc2nnc(NN=Cc3cccc(OC)c3OC)c3ccccc23)c1OC	IL-1B inflam inh -63, MCF10A rerep inconclusive, S2 tox inconclusive
CN(C)S(=O)(=O)c1ccc(C(=O)N2CC(=O)Nc3ccc(Br)cc3C2c2ccc(F)cc2)cc1 (configuration not stated)	none (no result: IL-1B inflam inh, MCF10A rerep, SW480 rerep)
Cc1cccc(CN2CCCC(C(=O)Nc3ccccc3Oc3cccnc3)C2)c1 (configuration not stated)	IL-1B inflam inh -55.6
CC(=O)N1CCN(C(=O)CCc2nc3ccccc3c(=O)[nH]2)CC1	PINK1 expr mod inconclusive
Cc1[nH]c2ccccc2c1C(=O)COC(=O)Cn1cnc2ccccc21	none
C=CCNC(=S)NCC1COc2ccccc2O1 (configuration not stated)	none
CC1=C(C(=O)Nc2ccccc2)C(c2ccncc2)n2nc(SCc3ccccc3Cl)nc2N1 (configuration not stated)	none (no result: IL-1B inflam inh, MCF10A rerep, SW480 rerep)
COC(=O)CNC(=O)c1sc2ncn(CC(=O)Nc3ccc(C)c(Cl)c3)c(=O)c2c1C	IL-1B inflam inh -81
CCc1nn(Cc2c(C)cc(C)cc2C)c(=O)c2cc3cc(C)ccc3n12	none (no result: IL-1B inflam inh, MCF10A rerep, SW480 rerep)
Cc1ccc(C(=O)CCNc2ccc(Br)cc2)o1	MCF10A rerep inconclusive
COc1ccccc1CN(C)CC(=O)Nc1cccc2ccccc12	IL-1B inflam inh -60
O=S(=O)(c1ccc2c(c1)CCC2)N1CCN(c2nc(-c3ccccc3)nc3ccccc23)CC1	none (no result: IL-1B inflam inh, ATXN2 expr inh, MCF10A rerep, SW480 rerep, S2 tox)
O=C(Nc1ccccc1)C(c1ccccc1)C1CCCC1 (configuration not stated)	IL-1B inflam inh -91, SW480 rerep inconclusive
O=C1NCC(c2ccccc2)C1C(=O)N/N=C\c1ccc(-c2cccc(Cl)c2Cl)o1 (configuration not stated)	MCF10A rerep inconclusive
N#CC1=C(N)Oc2cc(N)ccc2C1c1ccccc1Cl (configuration not stated)	MCF10A rerep inconclusive, SW480 rerep inconclusive (no result: S2 tox)
Nc1cc(Nc2ccccc2)ccn1	IL-1B inflam inh inconclusive
CCN1CCN(CCCNC(=O)c2cc3cc4ccc(OC)cc4nc3o2)CC1	IL-1B inflam inh -84.9, MCF10A rerep inconclusive, SW480 rerep inconclusive
CCOc1ccc(Nc2cc(C)nc3c(C)cccc23)cc1	IL-1B inflam inh -63, S2 tox inconclusive
CNc1cc([N+](=O)[O-])ccc1N/C=C/C(=O)c1cccs1	none
O=C(Cn1cncn1)NCC1Cc2cc(-c3ccsc3)cc(Cl)c2O1 (configuration not stated)	none (no result: IL-1B inflam inh, ATXN2 expr inh, MCF10A rerep, SW480 rerep)
Cc1ccc(Cn2c(=N)c(C(=O)NCc3ccco3)cc3c(=O)n4ccccc4nc32)cc1	MCF10A rerep 11µM, SW480 rerep 3.5µM
Nc1ncnc2c1ncn2[C@@H]1O[C@H](CNS(=O)(=O)c2ccc3c(c2)CCN(C(=O)C(F)(F)F)C3)[C@@H](O)[C@H]1O	none
COc1cccc(-c2ccc(NC(=O)C3=C(C(=O)O)CCC3)c(F)c2)c1	none (no result: IL-1B inflam inh, PINK1 expr mod, MCF10A rerep, SW480 rerep, S2 tox)
Cc1cc(C(=O)NNc2ccccc2F)no1	MCF10A rerep 9.2µM
CCOC(=O)CSc1nc2c(sc(=S)n2-c2ccc(CC)cc2)c(=O)[nH]1	none
COCCNC(=O)C1(C)CCCN(C(=O)c2ccc(F)c(Cl)c2)C1 (configuration not stated)	none (no result: MCF10A rerep, SW480 rerep)
CCn1c(-c2ccccc2F)nc2cc(NC(C)=O)cc(C(=O)N(C)Cc3ccc4nccnc4c3)c21	S2 tox inconclusive (no result: IL-1B inflam inh, ATXN2 expr inh, MCF10A rerep, SW480 rerep)
CCSc1nc(-c2ccccc2OC)nc2c1Cc1c(CO)cnc(C)c1O2	none (no result: IL-1B inflam inh, ATXN2 expr inh, MCF10A rerep, SW480 rerep, S2 tox)
C/C(=N\NC(=O)Cc1ccc(Cl)cc1)c1ccccc1O	ATXN2 expr inh inconclusive, SW480 rerep 15µM, S2 tox inconclusive
Cc1ccc(C(=O)Nc2ccncc2)cc1[N+](=O)[O-]	IL-1B inflam inh -55
CNC(=O)C1C(=S)NC(N)=C(C#N)C1c1ccccc1 (configuration not stated)	IL-1B inflam inh inconclusive, MCF10A rerep inconclusive, SW480 rerep 3.26µM
O=C(C1=C[C@H](C2CCCCC2)C[C@H](OCc2ccc(CO)cc2)O1)N1CCN(Cc2ccccc2)CC1	ATXN2 expr inh inconclusive, S2 tox inconclusive
COc1cccc(C=NNC(=S)NN=Cc2cccc(OC)c2OC)c1OC	MCF10A rerep 18µM
CC12CCC=CC1=C(C=O)C1C2CCC2(C)C(O)CCC12 (configuration not stated)	IL-1B inflam inh -97, ATXN2 expr inh inconclusive, MCF10A rerep inconclusive, S2 tox inconclusive
O=C1/C(=C/c2cccs2)N=C(c2cccs2)N1Nc1ccccc1	IL-1B inflam inh -70.4
O=C(NC(=S)N1CCN(c2nc(-c3ccccc3)cs2)CC1)c1cncc(Br)c1	ATXN2 expr inh inconclusive, MCF10A rerep 20.6µM, SW480 rerep 16.4µM, S2 tox inconclusive
COc1cc(OC)c2nc(-c3cc4c(c(OC)c3)OCCN(Cc3cn(C)nc3C)C4)cc(C)c2c1	S2 tox inconclusive (no result: IL-1B inflam inh, ATXN2 expr inh, MCF10A rerep, SW480 rerep)
O=C(NCCn1cc(SCc2ccccc2)c2ccccc21)c1c(F)cccc1F	IL-1B inflam inh inconclusive
C[C@H](NC(=O)C(=O)Nc1ccccc1C(C)(C)C)C(=O)N[C@@H](CC(=O)O)C(=O)COc1c(F)c(F)cc(F)c1F	none (no result: IL-1B inflam inh, PINK1 expr mod, MCF10A rerep, SW480 rerep, S2 tox)
CCCCOC(=O)CC(CC(=O)OCCCC)(OC(C)=O)C(=O)OCCCC	none (no result: IL-1B inflam inh, PINK1 expr mod, MCF10A rerep, SW480 rerep)
CCN(CC)S(=O)(=O)c1ccc(NC(=O)c2ccc(Sc3nncn3C)c([N+](=O)[O-])c2)cc1	IL-1B inflam inh -90.9
Cc1ccc(C)c(NC(=O)CSc2c3c(nc4ccc(Cl)cc24)CCCC3)c1	none (no result: IL-1B inflam inh, ATXN2 expr inh, MCF10A rerep, SW480 rerep, S2 tox)
CCCCCCCCCC(=O)N/N=C/c1ccc(C)s1	MCF10A rerep 16.4µM, SW480 rerep inconclusive, S2 tox inconclusive
COC(=O)C1=CN(C2CCCCC2)C=C(C(=O)OC)C1c1ccc2c(c1)OCO2	MCF10A rerep 13µM, SW480 rerep 7.3µM (no result: ATXN2 expr inh)
CC(C)(C)OC(=O)N1CCC(c2cc(-c3cccs3)n[nH]2)CC1	IL-1B inflam inh -76
Cc1ccccc1Oc1cc(NC(=O)CCCn2nc(C)c([N+](=O)[O-])c2C)cc([N+](=O)[O-])c1	IL-1B inflam inh -56, PINK1 expr mod inconclusive, ATXN2 expr inh inconclusive
Cc1cncn1CCc1nc2c3ccccc3nc(SCC(=O)Nc3cccc(Cl)c3)n2n1	IL-1B inflam inh -97, PINK1 expr mod inconclusive, ATXN2 expr inh 25µM, MCF10A rerep inconclusive, SW480 rerep inconclusive, S2 tox 16µM
Cc1cc(C)cc(S(=O)(=O)c2cn(C)c3cc(N4CCN(C)CC4)c(F)cc3c2=O)c1	MCF10A rerep 23µM (no result: ATXN2 expr inh)
